Compound activity deposited in PubChem BioAssay by several laboratories.
Hits are enriched below; roughly 27% of the tested compounds scored in any of these assays.
sEH activator: increases human soluble epoxide hydrolase activity; P34913; AID 717; 91,000 compounds, 0.04% hits; activation, % at 2 µM; purified human sEH enzymatic activity, activator screen; in the data active = activation above about 37%
CYP2C19 act: increases human CYP2C19 enzyme activity | 96,000 tested, under 10 active | P33261 | recombinant CYP2C19, luciferin-H EGE luminescence; stronger effect = higher value; 0 = fully inhibited enzyme, 1 = untreated enzyme | activation factor at 5 µM;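 active = activation factor of at least 2 at 5 µM in the primary screen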;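 note: 0 = wells with 2.5 mM tranylcypromine and 1 = vehicle-only wells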
CYP2C19 inh: human CYP2C19 inhibition | P33261 | CYP2C19 Supersomes, luciferin-H EGE luminescence, 30 min | inhibition, % at 5 µM | 96,000 compounds, 21% hits | AID 778;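 active = CYP2C19 inhibition above a set limit at 5 µM in the primary screen, cut at about 50% in these data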;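 note: plate controls were negative control wells for no effect and 2.5 mM tranylcypromine positive control for full effect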
sEH inhibitor: inhibitors of human soluble epoxide hydrolase; P34913; recombinant human sEH enzymatic activity assay; inhibition, % at 2 µM; 91,000 compounds, 0.34% hits; AID 707; in the data active = inhibition above about 80%
CYP2C9 act: CYP2C9 (human) activation. P11712. 96,000 compounds, 1.4% hits. activation factor at 5 µM. recombinant CYP2C9, luciferin-H conversion, luminescence; stronger effect = higher value; factor 1 = untreated enzyme, 0 = blocked;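 active = activation factor of 2 or more for CYP2C9 at a 5 µM dose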;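 note: 0 = sulfaphenazole-blocked wells and 1 = vehicle-only wells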
Target sequence (P11712 whole entry, looked up): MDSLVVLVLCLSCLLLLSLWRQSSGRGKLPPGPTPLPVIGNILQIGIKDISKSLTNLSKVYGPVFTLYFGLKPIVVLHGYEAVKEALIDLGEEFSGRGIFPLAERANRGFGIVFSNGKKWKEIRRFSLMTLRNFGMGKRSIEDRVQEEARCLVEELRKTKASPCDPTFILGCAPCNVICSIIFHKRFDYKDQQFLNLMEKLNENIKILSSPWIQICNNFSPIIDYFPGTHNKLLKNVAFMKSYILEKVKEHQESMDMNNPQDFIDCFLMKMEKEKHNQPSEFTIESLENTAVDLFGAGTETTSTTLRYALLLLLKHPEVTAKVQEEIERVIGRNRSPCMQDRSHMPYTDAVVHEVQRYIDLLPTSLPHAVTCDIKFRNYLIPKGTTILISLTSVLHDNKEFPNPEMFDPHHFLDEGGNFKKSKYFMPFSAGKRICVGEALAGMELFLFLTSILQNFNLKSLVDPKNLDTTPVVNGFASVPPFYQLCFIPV
CYP2C9 inh: blocks human cytochrome P450 2C9; P11712; CYP2C9 Supersomes, luciferin-H conversion, luminescence; inhibition, % at 5 µM; 96,000 compounds, 20% hits; AID 777;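 active = blocking of liver enzyme CYP2C9 beyond about 50% at 5 µM, limit read from the data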
Active calls of the source: *; · = no result shown.

SMILES | sEH activator | CYP2C19 act | CYP2C19 inh | sEH inhibitor | CYP2C9 act | CYP2C9 inh
COC(=O)COc1cccc2c(=O)n(CC(=O)N3CCCc4ccccc43)ccc12 | 12 | 0.9 | 6 | -13 | 0.9 | 8
COc1ccc2[nH]c3nc(SCc4nnc(-c5ccc(C)cc5)o4)nnc3c2c1 | -9 | 0.5 | 52* | 10 | 0.3 | 72*
Cc1cc(N2CCC3(CC2)OCCO3)n2nc(C)c(-c3ccc(Cl)cc3)c2n1 | 10 | · | · | -14 | · | ·
CCN(c1ccccc1)S(=O)(=O)c1ccc(OCC(=O)Nc2cc(C)on2)cc1 | 4 | 0.8 | 16 | 0 | 0.3 | 67*
COc1ccc(C(=O)CSc2nnc(-c3ccc(C)cc3)o2)cc1 | -18 | 0.6 | 44 | 18 | 0.5 | 50
CCCn1nc2cc(C(=O)NCc3ccc(OC(F)(F)F)cc3)ccc2c1OCC | -1 | 0.6 | 45 | -2 | 0.4 | 63*
COC(=O)c1cc(COC(=O)c2cccnc2SC)oc1C | -12 | 0.9 | 12 | 10 | 1 | 0
O=C1CN(C(=O)CSc2nnc(C3CC3)n2-c2ccccc2)c2ccccc2N1 | 0 | 0.9 | 12 | 0 | 0.9 | 11
CCC1C(C#N)=C(N)OC2=C1C(=O)CC(C)(C)C2 (centres undefined) | -6 | · | · | 9 | · | ·
O=C(c1cccc(C(F)(F)F)c1)N1CCC(O)(CS(=O)(=O)Cc2ccccc2)CC1 | -18 | 0.8 | 22 | 18 | 1.1 | -13
CCOc1ccc(NC(=O)NCCCn2c(C)nc3cc(C)c(C)cc32)cc1 | -14 | 0.6 | 35 | 13 | 0.2 | 81*
CCOc1ccc(NS(=O)(=O)c2ccc3[nH]c(=O)oc3c2)cc1 | -2 | 0.1 | 88* | 2 | 0.1 | 87*
CC12COC3(C(=O)Nc4nccs4)CC1CCC32C (centres undefined) | 3 | 0.4 | 60* | 0 | 1 | 5
CCc1ccc2[nH]c(=O)c(C(c3nnnn3CC3CCCO3)N3CCN4CCCC4C3)cc2c1 (centres undefined) | 16 | 1.1 | -14 | -13 | 1 | -2
CCOC(=O)C1CCCN(c2nc3ccccc3nc2C(C#N)C(=O)OCC)C1 (centres undefined) | · | 0.1 | 93* | · | 0 | 96*
CCSc1nnc(-c2cccc(S(=O)(=O)N(CC)CC)c2)n1Cc1ccccc1 | 7 | 0.1 | 90* | -8 | 0.2 | 76*
CCC(Oc1ccccc1)C(=O)N1CCN(C(=O)C(CC)Oc2ccccc2)CC1 (centres undefined) | -2 | 0.6 | 42 | 5 | 0.2 | 84*
O=C1CCCC2=C1C(c1ccc(OS(=O)(=O)c3ccc(Cl)cc3)cc1)C1=C(CCCC1=O)O2 | -2 | 1.1 | -10 | 2 | 1.2 | -17
Cc1ccc2[nH]c(=O)c(CN(Cc3nnnn3C3CCCC3)C3CCCCC3)cc2c1 | -1 | 0.9 | 10 | 1 | 0.9 | 10
COc1nc(OC/C(N)=N/O)nc(N2CCOCC2)n1 | · | 1 | 0 | · | 0.9 | 11
CN(Cc1ccccc1)C(=O)CNC(=O)Cn1cnc2ccccc2c1=O | -8 | 1 | -3 | 5 | 0.8 | 16
CCCc1nnc(NC(=O)CCC(=O)N2CCCCC2CC)s1 (centres undefined) | 2 | 0.9 | 10 | -1 | 1.1 | -10
Cc1ccc(S(=O)(=O)N2CCN(C(=O)c3ccccc3)C2C(C)C)cc1 (centres undefined) | 0 | 0.6 | 43 | 0 | 1 | 0
O=C(CSc1ncnc2c1oc1ccccc12)Nc1nc2ccccc2s1 | 5 | 0.8 | 16 | -6 | 0.2 | 77*
CN=Cc1cc(-c2ccccc2)sc1O | -3 | 0.8 | 24 | 4 | 1.3 | -28
COc1cccc(N2CCN(C(=O)CCn3c(=S)[nH]c4cc5c(cc4c3=O)OCO5)CC2)c1 | · | 1 | -1 | · | 0.7 | 32
CCOC(=O)C1=C(c2ccccc2)N(C)C(=O)NC1c1ccc(OC(F)F)c(OC)c1 (centres undefined) | -32 | 0.3 | 69* | 34 | 0.2 | 83*
Brc1cccc(-c2nnc3sc(CNC4CCCC4)cn23)c1 | 18 | 0.8 | 18 | -19 | 0.9 | 12
